In PubChem BioAssay AID592 (National Center for Advancing Translational Sciences (NCATS), 2007):
The campaign covered roughly 59,000 compounds. Fewer than 10 were called active. The rule behind the calls is not given here. A selection follows.

Experiment: qHTS Assay for Spectroscopic Profiling in A647 Spectral Region
Details: Compound fluorescence, A647 channel (570/671 nm), Tris buffer; stronger effect = higher value
From the text: NIH Molecular Libraries Screening Centers Network [MLSCN] NIH Chemical Genomics Center [NCGC] […] Occasionally, the artifactual effect may originate from the compounds own spectral or other biophysical properties which generally tend to track its assay concentration. Pre-screening/profiling the library with respect to the compounds spectral properties should help one exclude false positives early on. While the most informative fluorescent profiling data set is obtained by performing a full excitation and emission scan of each well by using a monochromator-based plate reader, such an approach is practical only on a very limited scale as scanning each well requires long time. An alternative approach, applied here, is to perform plate reader scans using selected excitation and emission wavelength pairs to generate a multidimensional relational database that correlates compound concentration and the respective relative fluorescence intensity at a given wavelength set. A standard curve of Alexa 647 (A647) present on each plate as six-point concentration series, was used to compute a normalized fluorescence response, termed dye-equivalent concentration, for each compound at each concentration.
NCGC Assay Protocol Summary: Buffer: 100 mM Tris buffer, pH 8.0 Dye standard plate: The wells in columns 1 through 4 of a Kalypsys polypropylene 1536-well compound plate were filled with standard solutions of fluorophore corresponding to the spectral region of interest. Solutions of A647 were placed in the following wells: AC1, AD1: 3 mM, AC2, AD2: 300 uM, AC3, AD3: 30 uM, AC4, AD4: zero (DMSO), AE1, AF1: 3 uM, AE2, AF2: 900 nM, AE3, AF3: 300 nM, AE4, AF4: zero (DMSO). Assay Steps: Six uL of buffer were dispensed to 1536-well Greiner black plates. Compounds and dye standards (23 nL) were transferred via Kalypsys PinTool. The plates were incubated for 15 min at room temperature, and then read on ViewLux (Perkin-Elmer) High-throughput CCD imager using 570 nm and 671 nm excitation and emission filter set. Keywords: NIH Roadmap, MLSCN, MLI, MLSMR, qHTS, NCGC, A647, A-647, Fluorescent Profiling.

Max dye-equivalent concentration, inactive:
O=c1c(-c2cccs2)nc2cnc(Oc3ccccc3)nc2n1-c1ccccc1 2.8 nM, COc1cc(C2C3C(=O)N(c4ccccc4)C(=O)C3ON2c2ccccc2)ccc1O (stereo unspecified) 30 nM, COc1ccc2oc(=O)c(C(=O)O)cc2c1 1 nM, O=C1N(Cc2ccc3c(c2)OCO3)c2ccccc2C1(O)c1c[nH]c2ccccc12 (stereo unspecified) 1 nM, O=C1CCC(C(=O)Nc2ccc(OC(F)F)cc2)N1 (stereo unspecified) 1 nM, CC(=O)N1CCC2(CCCN(c3ncccn3)C2)CC1 1 nM, Cc1ccccc1Nc1nnc(C)c(=O)[nH]1 45 nM, Cc1ccc(-n2c(N)c(C(=O)N3CCOCC3)sc2=S)c(C)c1 1 nM, CC(=O)OC(C(=O)NC1CCCCC1)c1ccccc1 (stereo unspecified) 30 nM, NC(=O)C1CCN(C(=O)c2ccc(C(F)(F)F)cc2)CC1 1 nM, COc1cccc(Cn2c(=O)c(C)nc3cnc(Oc4ccccc4)nc32)c1 1 nM, Cc1cccc(NC(=O)c2ccccc2NC(=O)C(C)(C)C)n1 39 nM, CCc1ccccc1NC1c2ccccc2C(=O)N1c1cccnc1 (stereo unspecified) 11 nM, CCOC(=O)c1c(C)nc(-c2ccccc2)nc1NC(=O)C(C)C 1 nM, Cc1nc(NCc2ccccc2)c(C(N)=O)c2c1COC(C)(C)C2 37 nM, COc1ccccc1CNC(=O)CCCn1c(=O)c2ccccc2n(CC(=O)NC2CCCC2)c1=O 28 nM, O=C(c1cccs1)N1CCN(C(=O)N2CCOCC2)CC1 9.6 nM, CC1Cc2nc(SCC(=O)Nc3ccccc3F)n(C)c(=O)c2S1 (stereo unspecified) 1 nM, COc1ccc2nccc(C(=O)O)c2c1 1 nM, CCn1c(=N)c(S(=O)(=O)c2ccc(F)cc2)cc2c(=O)n3ccccc3nc21 1.8 nM, O=C(CCCN1C(=O)CSc2ncccc21)N1CCN(c2cccc(C(F)(F)F)c2)CC1 6.4 nM, COc1ccc(C(=O)Nc2cccnc2)cc1C(=O)Nc1cccnc1 1.5 nM, OCCCN1c2ccccc2Nc2nnc(-c3ccccc3)cc21 20 nM, CCOC(=O)c1[nH]cnc1C(=O)NC1CCCCC1 1 nM, ClC(Cl)(Cl)C(N1CCN(c2ccccc2)CC1)N1CCN(c2ccccc2)CC1 1 nM, CN(Cc1ccco1)c1cc(-c2ccccc2C(F)(F)F)ncn1 1 nM, CC(=O)Oc1cccc(N2C(=O)CC(Nc3ccc(N4CCOCC4)cc3)C2=O)c1 (stereo unspecified) 1 nM, Cn1c(=O)[nH]c(=O)c2c1nc(N(CCO)Cc1ccccc1)n2Cc1ccccc1Cl 78 nM, Cn1cccc1C(=O)N1CCC2(CC1)CN(c1cccc(-c3ccccc3)c1)C2 18 nM, CCCCn1c(=S)[nH]c2ncccc2c1=O 1 nM, CC1(C)SC2c3ccccc3C(=O)N2[C@@H]1C(=O)NCc1ccco1 (stereo partly specified) 1 nM, O=C(O)CN1C(=O)CC(Cc2ccccc2)C1=O (stereo unspecified) 1 nM, O=C(Cc1c(F)cccc1Cl)N1CCN(C(=O)c2ccco2)CC1 7.2 nM, CCCn1c(=O)c2[nH]c(-c3ccc(OCC(=O)NCCN)cc3)nc2n(CCC)c1=O 50 nM, O=c1[nH]c(=O)c2nc3ccccc3nc2[nH]1 49 nM, Cc1nc2nc3c(cn2n1)C(=O)CC(c1ccccc1)C3 (stereo unspecified) 28 nM, CSCC[C@H](NC(=O)NCc1cccs1)C(=O)O 3.7 nM, CN(C(=O)COc1nnc(-c2cccs2)c(-c2cccs2)n1)c1ccccc1 1 nM, Cc1cc(N2C(=O)C(=O)/C(=C(/O)c3ccccc3)C2c2cccc(Br)c2)no1 (stereo unspecified) 1.8 nM, C/C(N)=C(\C#N)C(=O)NCCc1ccccn1 39 nM, CCc1nnc(NC(=O)c2nc3nccc(C)n3n2)s1 18 nM, N#Cc1ccc(CSc2nnc(-c3ccccn3)n2-c2ccc(Cl)cc2)cc1 2.1 nM, Clc1ccc(C=Nc2ccc3c(c2)Cc2ccccc2-3)c(Cl)c1 3.2 nM, CN(C)CCCNC(=O)c1ccc2[nH]c3ccccc3c2c1 3 nM, CC(C)CSC[C@@H]1O[C@H](n2cnc3c(N)nccc32)[C@H](O)[C@@H]1O 13 nM, Cc1ccccc1Nc1nc(N)nc(CN2CCN(c3ccccn3)CC2)n1 44 nM, COc1ccc(C(c2nnnn2Cc2cccs2)N2CCN(c3ccccc3)CC2)cc1OC (stereo unspecified) 11 nM, COC(=O)CNC(=O)c1ccc2c(c1)S(=O)(=O)c1ccccc1C2=O 6.7 nM, O=C(O)c1ccc(C(=O)c2ccccc2C(=O)O)cc1C(=O)O 3.2 nM, O=C(O)CSCNC(=O)CC12CC3CC(CC(C3)C1)C2 1.2 nM, COc1cc(C(=O)N(Cc2ccc(N(C)C)cc2)C2CCS(=O)(=O)C2)cc(OC)c1OC (stereo unspecified) 8.2 nM, O=S(=O)(/C=C/c1ccccc1)NCCc1ccccn1 23 nM, Fc1ccccc1C(c1nnnn1Cc1ccc2c(c1)OCO2)N1CCN(Cc2ccccc2)CC1 (stereo unspecified) 3.5 nM, Cc1cc(C)nc(SCc2nnc(SCC(=O)OC3CCCCC3)o2)n1 1 nM, Cc1csc(NC(=O)C2CCCN2C(=O)OCC(C)C)n1 (stereo unspecified) 15 nM, N=C(CC(=O)Nc1ccccn1)c1ccccc1 36 nM, Cc1oc(C)c(C(=O)NCCCC(=O)O)c1C(=O)NCCCC(=O)O 15 nM, Cc1c(O)c(Br)c(C)c(O)c1Br (tested in a mixture with another compound) 36 nM, O=C1c2ccccc2C(=O)N1CCCSc1ccccc1 1 nM, Cc1ccc(NC(=O)C2CCCN(S(=O)(=O)c3c(C)noc3C)C2)c(C)c1 (stereo unspecified) 5.9 nM, CCCNS(=O)(=O)c1ccc(CCC(=O)NCc2cccnc2)cc1 46 nM, Cn1c(=O)[nH]c(=O)c2c1nc(CN(Cc1ccccc1)Cc1ccccc1)n2CCN1CCOCC1 2 nM, CCn1c(=O)cc(SCC(=O)NCc2ccc3c(c2)OCO3)c2ccccc21 34 nM, CCc1cc2c(=O)c(-c3ccon3)c(N)oc2cc1OC 23 nM, N#Cc1cccc(NC(=O)CCC2CCCC2)c1 1 nM, Cc1nnc(SCc2ccc(C(=O)c3ccc(Cl)cc3)o2)n1-c1ccccc1 1.7 nM, Cn1c2ccccc2c2c(C(=O)N3CCN(c4ccc(F)cc4)CC3)cn(C3CCCC3)c(=O)c21 2.8 nM, CCn1c(Cc2ccccc2)nnc1SCc1nc2ccccc2c(=O)[nH]1 3.7 nM, CCCOc1ccc(-c2nc(N)n[nH]2)cc1 1 nM, Cc1nnc(SCC(=O)N2CCc3ccccc32)n1-c1ccccc1 30 nM, O=C(Nc1c[nH]c(=O)[nH]c1=O)Oc1ccccc1 1 nM, COC(=O)c1c(NC(=O)CSc2nncs2)sc2c1CCCCC2 57 nM, CCCCN(CCCC)C(=O)CCS(=O)(=O)c1ccc2c(c1)n(C)c(=O)c(=O)n2C 16 nM, COc1cc(NS(=O)(=O)c2ccc(NC(C)=O)cc2)cc(OC)c1 2 nM, COc1ccc(S(=O)(=O)N2CCN(c3ncnc4c(-c5ccccc5)nsc34)CC2)cc1 45 nM, C#CCN1C(=O)C(O)(CC(=O)c2cc(OC)ccc2OC)c2ccccc21 (stereo unspecified) 44 nM, COc1ccc2c(c1)C(C)=CC(C)(C)N2C(=O)CNCc1ccc2c(c1)OCO2 27 nM, CN(C)Cc1c(C#N)c2ccccc2n1C 1 nM, CN1CCCC(OC(=O)COc2ccc(Br)cc2)C1 (stereo unspecified) 2.1 nM, Fc1ccc2nc(Nc3nc4c(s3)CCCC4)sc2c1 34 nM, Cc1n[nH]c(C)c1S(=O)(=O)N1CCCC(C(=O)NCC2COc3ccccc3O2)C1 (stereo unspecified) 15 nM, CCON=C1C(C)(C)C(C)(C)C(C)(C)C1(C)C 1 nM, CC(C)c1ccc(N2CC(C(=O)Nc3nccs3)CC2=O)cc1 (stereo unspecified) 1 nM, Cc1nc(NC(=O)CCC(=O)O)sc1C(=O)N(C)C 1 nM, Cc1nc2ncnn2c(C)c1CCC(=O)N1CCN(C(=O)c2ccco2)CC1 1 nM, CN1CCc2c(sc3c2c(NCc2ccco2)nc2nnnn23)C1 1 nM, CCN(C(=O)CSc1ncn[nH]1)c1cccc2ccccc12 1 nM, Cc1nn(-c2ccccc2)c2sc(C(=O)N(Cc3ccco3)C(C)C(=O)NC(C)(C)C)cc12 (stereo unspecified) 1 nM, COc1ccc2c(c1)CCc1c(C(=O)Nc3c(C)n(C)n(-c4ccccc4)c3=O)noc1-2 1 nM, Cc1cc2ccccc2n2c(SCC(=O)N3CCN(C(=O)c4ccco4)CC3)nnc12 3.8 nM, CCSc1nc2c(c(=O)[nH]1)C(c1cccnc1)C(C(=O)OC(C)C)=C(C)N2 (stereo unspecified) 29 nM
